Compounds with a hit are over-represented: about 18% of the library has one in this group of screens.
Gal4-VP16 FLuc – inhibits Gal4-VP16 luciferase reporter, ROR gamma counter-screen | Drosophila S2 Gal4-VP16 UAS-luciferase, luminescence, 20 h | Potency, µM (series often up to 53.6 µM), inactives show at the highest dose activity, negative = inhibition, most hits filed as inhibitors | 3.5% of 310,000 active | AID 2546;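 further: Gal4-VP16 expression switched on by copper sulfate through the metallothionein promoter; potency means the concentration at half of the fitted maximal effect; nearly all actives have a fitted effect of over 50% in size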
IL1B secr inh – inflammasome signaling inhibition, IL-1 beta readout; THP-1 LPS/ATP IL-1B secretion, AlphaLISA, 16 h; stronger effect = lower value; activity change, % at 57.5 µM; 4.7% of 360,000 active; AID 743279; in the data active means activity change below about -50%; inconclusive means mostly about -30% to -49%
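Secreted IL-1B measured by AlphaLISA bead assay after 16 h compound exposure of THP-1 cells; compounds (final up to 57.5 uM) added 1 h before LPS (250 ng/mL) and ATP (1.25 mM) stimulation; lower signal means less secretion.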
DT40 TDP1 no CPT – qHTS for Inhibitors of human tyrosyl-DNA phosphodiesterase 1 (TDP1): qHTS in cells in absence of CPT; DT40 Tdp1-/- hTDP1 cells, no CPT, ATP luminescence, 48 h; Potency, µM (titrated, usually from 46.2 µM), for inactives: top-dose activity change, negative = growth inhibition, most hits filed as inhibitors; 15% of 420,000 active; further: potency means the concentration at half of the fitted maximal effect; nearly all actives have a fitted effect of over 55% in size
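Camptothecin absent (DMSO only). Human TDP1-complemented DT40 knockout cells, 400 cells/well, 37 °C for minimum 48 hr; ATP measured via CellTiter-Glo, 30 min dark incubation, luminescence.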
LDHA inh – inhibitors of human lactate dehydrogenase A; purified LDHA, NADH/diaphorase-resazurin fluorescence; stronger effect = lower value; activity change, % (values are at about 110 or 230 µM); 0.15% of 480,000 active; AID 1347041; in the data active means activity change below about -30%; inconclusive means mostly about -25% to -30%;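 further: plate controls were DMSO wells for no effect and wells without enzyme for full effect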
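Human LDH5 (2 nM) was incubated with 0.06 mM NADH and 0.2 mM pyruvate for 5 min at room temperature in Tris pH 7.4. Remaining NADH was coupled through diaphorase/resazurin, and resorufin fluorescence was read at 0 and 20 min.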
RORgamma inh – inhibitors of mouse ROR gamma transcriptional activity; AID 2551; Drosophila S2 Gal4-RORgamma UAS-luciferase reporter, 20 h; 5.4% of 310,000 active; Potency, µM (top dose mostly 53.6 µM), for the others: at the highest dose activity change, negative = inhibition, actives largely listed as inhibitors; P51450; further: potency means the concentration at half of the fitted maximal effect; nearly all actives have a fitted effect of over 60% in size
Target sequence (P51450 whole entry, looked up, the tested form may be a part): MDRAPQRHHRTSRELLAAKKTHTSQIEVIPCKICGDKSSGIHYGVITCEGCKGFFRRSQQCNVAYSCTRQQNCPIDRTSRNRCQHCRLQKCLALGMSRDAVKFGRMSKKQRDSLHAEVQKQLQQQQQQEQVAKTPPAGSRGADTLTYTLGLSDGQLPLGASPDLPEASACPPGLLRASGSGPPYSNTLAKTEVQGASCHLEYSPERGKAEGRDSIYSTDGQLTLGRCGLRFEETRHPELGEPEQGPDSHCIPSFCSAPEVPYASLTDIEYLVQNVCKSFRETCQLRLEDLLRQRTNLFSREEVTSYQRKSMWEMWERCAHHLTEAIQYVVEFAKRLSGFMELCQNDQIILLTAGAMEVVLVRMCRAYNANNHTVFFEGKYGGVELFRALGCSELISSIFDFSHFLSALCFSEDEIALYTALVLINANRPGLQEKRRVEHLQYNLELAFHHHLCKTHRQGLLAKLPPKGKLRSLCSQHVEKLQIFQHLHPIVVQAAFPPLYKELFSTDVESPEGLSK
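Schneider cells (Drosophila), stable Gal4 DBD–ROR gamma + UAS-luc; 1 hr cmpd preincubation; Cu2+ induction 700 uM final; 20 hr ambient; luminescence.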
TDP1 cell CPT – growth inhibition of DT40 Tdp1-/-;hTDP1 cells with camptothecin (screen for TDP1 inhibitors); chicken DT40 Tdp1-/-;hTDP1 cells + 20 nM CPT, ATP luminescence, 48 h; Potency, µM (titrated, usually from 46.2 µM), without a hit: at the highest dose activity change, negative = growth inhibition, usual class: inhibitors; 12% of 420,000 active; further: potency means the concentration at half of the fitted maximal effect; nearly all actives have a fitted effect of over 55% in size
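Chicken DT40 Tdp1-/- cells stably complemented with human TDP1 were seeded at 400 cells/well in medium containing 20 nM camptothecin, exposed to pin-transferred compounds, and grown at 37 °C for at least 48 hr. Viability was read as ATP luminescence.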
* hit, by the source's call; ? = inconclusive; . = no result shown. Unless noted, the call rests on the fitted dose curve; in most records, active means well fitted curve in the direction sought with a large enough effect; inconclusive means small, poorly fitted or top-dose-only effect, or another doubt; inactive means no such curve, though single readings can be large; an effect the other way counts as inactive or inconclusive. Unless noted, on the % scale 0 is the no-effect control and ±100 the full control effect.

SMILES	Gal4-VP16 FLuc	IL1B secr inh	DT40 TDP1 no CPT	LDHA inh	RORgamma inh	TDP1 cell CPT
CN(C)CCCN(Cc1cccc2ccccc12)Cc1cccc2ccccc12	.	.	.	4.0	.	.
CC1CCCN(C(=O)CCNS(=O)(=O)c2ccc(Br)cc2)C1 (configuration not stated)	.	-13.5	-21.5%	-3.5	.	-23.6%
COCCCNC(=O)c1cn(C)c(=O)c2c1c1ccccc1n2C	6.1%	39.3	-6.8%	4.1	20.3%	3.6%
COC(=O)Cc1ccc(NC(=S)N2CCC(Cc3ccccc3)CC2)cc1	?	13.6	?	1.2	14.1µM*	-28.8%
CCN(CC)c1ccc(/C=N/NS(=O)(=O)c2ccc(Cl)cc2)cc1	.	.	.	14.2	.	.
COc1ccc(NS(=O)(=O)c2cc(NC(=O)c3ccc(=O)[nH]n3)ccc2C)cc1	.	46.6	18.4µM*	-13.4	.	18.4µM*
Cc1nc(C#N)c(N2CCN(C(=O)CN3CCCCC3)CC2)o1	.	.	.	14.6	.	.
CC(=O)Nc1ccc(C(=O)n2cnc3cc(C)c(C)cc32)cc1	-5.2%	23.7	-110.0%	-4.7	18.6%	-114.0%
CCC(CC)C(CNc1ccc2nnnn2n1)N1CCCC1 (configuration not stated)	.	.	.	-12.9	.	.
CCCCNC(=O)/C(C#N)=C/c1ccc(C(=O)OC)cc1	-13.5%	13.3	?	-7.3	?	?
CN(CC(=O)Nc1ccccc1C(F)(F)F)C(=O)COc1ccccc1Cc1ccccc1	.	-14.4	16.4µM*	3.6	.	?
COc1cccc(/C=N\NC(=O)c2cc(OCC(F)(F)F)ccc2OCC(F)(F)F)c1	-23.6%	-5.7	?	-2.8	-33.6%	?
O=C1NC(Cc2ccccc2)c2nc3ccccc3c(=O)n2-c2cc3ccccc3cc21 (configuration not stated)	.	-5.4	13µM*	3.5	.	13µM*
COc1ccccc1C(=O)O/N=C(\N)c1ccccn1	?	-3.2	-38.8%	-7.1	3.16µM*	-1.8%
Cc1cc(N2CCN(C(=O)c3[nH]c(C(F)(F)F)nc3-c3ccccc3)CC2)c2ccccc2n1	.	42.6	14.6µM*	-4.8	.	16.4µM*
COc1ccc(C)cc1NC(=O)C(Sc1nnc(Nc2cc(C)ccc2OC)s1)c1ccccc1 (configuration not stated)	-6.5%	-4.2	?	-6.0	-18.5%	?
Brc1ccc(-c2c[n+]3c(n2-c2ccccc2)SCC3)cc1	-9.4%	.	5.8µM*	-0.1	18.0%	5.8µM*
COc1cccc(SCC(=O)c2ccc3c(c2)CCC(=O)N3)c1	.	.	.	6.4	.	.
CCn1c(SCc2cc3c(cc2Br)OCO3)nc2cc(S(N)(=O)=O)ccc21	.	.	.	6.1	.	.
CNC(=O)c1cc(-c2ccc(Br)cc2)nc2ccccc12	.	.	.	-0.6	.	.
O=C(Nc1nccs1)c1ccc(Br)o1	-5.1%	17.5	-7.1%	-0.2	-50.7%	-7.2%
O=C(NCCc1ccccc1)c1ccc(CSc2nc3ccncc3n2Cc2ccc(F)cc2)cc1	.	.	16.4µM*	-5.6	.	?
Cc1ccc(S(=O)(=O)NCC(c2cccs2)N(C)C)s1 (configuration not stated)	.	.	.	-18.6	.	.
Cc1nnc(-c2ccccc2)c(=O)n1/N=C/c1c(O)ccc2ccccc12	17.8µM*	107.9	5.17µM*	22.2	?	4.11µM*
O=S(=O)(c1cc(F)ccc1F)N1CCN(Cc2cccc3cccnc23)CC1	.	.	.	7.0	.	.
SMILES	Gal4-VP16 FLuc	IL1B secr inh	DT40 TDP1 no CPT	LDHA inh	RORgamma inh	TDP1 cell CPT
Cc1ccc2sc(NNC(=O)c3cc(=O)c4ccccc4o3)nc2c1C	-11.9%	30.9	?	11.7	-9.9%	29.1µM*
N/C(=N\OC(=O)c1ccccc1Cl)c1ccccn1	14.1µM*	23.4	?	-1.0	6.31µM*	?
COc1ccc(S(=O)(=O)N2CCN(c3ccccc3F)CC2)cc1-c1nc(C(C)C)no1	.	.	.	9.6	.	.
O=C(CSc1ccc2c(c1)OCCO2)NC(c1ccccc1)c1cccs1 (configuration not stated)	.	.	.	-2.1	.	.
COc1cccc(NS(=O)(=O)c2ccc3c(c2)NC(=O)C(C)S3)c1 (configuration not stated)	-2.4%	41.4	?	-4.8	?	?
COc1ccc(OCC(=O)NCc2ccc3c(c2)CCN3C(=O)c2ccc(F)cc2)cc1	.	.	?	2.4	.	-29.3%
CN(C)S(=O)(=O)c1ccc2c(c1)/C(=C/c1cc3c([nH]1)CCCC3)C(=O)N2	.	-11.2	3.26µM*	-5.2	.	4.61µM*
CCOc1ccccc1C(=O)Nc1ccsc1C(=O)OC	-0.4%	-3.3	3.66µM*	-5.0	31.2%	4.11µM*
CC(=O)c1cnn(-c2ccccc2)c1C	13.8%	11.0	5.8%	-4.8	-16.0%	8.3%
Cc1ccc(C)c(NC(=S)NC(C)C(c2ccccc2)N2CCN(C)CC2)c1 (configuration not stated)	-16.5%	-61.8*	?	-7.1	12.6µM*	?
C=CCn1cc(CN2CCC(C(=O)Nc3ccc(Oc4cccnc4)cc3)CC2)c(C)n1	-6.5%	10.8	-12.9%	-1.8	-11.1%	-9.5%
CCOCc1c(C(=O)Nc2ccc3nc(N4CCOCC4)sc3c2)oc2ccccc12	.	-16.2	?	-2.8	.	20.6µM*
O=C(COc1ccc(Cl)cc1)Nc1sc2c(c1C(=O)Nc1cccc(Cl)c1)CCCC2	.	.	7.31µM*	-3.5	.	18.4µM*
CCn1c(SCC(=O)N2CCN(c3ccccc3)CC2)nnc1-c1c[nH]c2ccccc12	?	9.6	?	0.8	?	20.6µM*
COc1ccccc1CNC(=O)C(=O)NCC(c1cccs1)S(=O)(=O)c1ccccc1 (configuration not stated)	.	.	16.4µM*	-4.3	.	?
O=C(CNS(=O)(=O)c1ccc(F)cc1)Nc1ccc(C(F)(F)F)cc1	-15.2%	-23.4	18.4µM*	-4.3	32.5%	18.4µM*
O=C(CCc1ncc(-c2ccc(F)cc2F)o1)Nc1ccc(Cl)cc1	.	.	.	10.9	.	.
O=C(CCC1N=C2c3ccccc3N=C(SCc3ccc(F)cc3)N2C1=O)NCc1cccs1 (configuration not stated)	.	.	-6.6%	2.7	.	1.5%
COc1cc2c(cc1OC)C(C)N(CCc1ccc(Cl)cc1)CC2 (configuration not stated)	.	-58.8*	?	-11.7	.	?
NC1=NC(=O)/C(=C\c2ccc(-c3ccc(Cl)cc3)o2)S1	-10.7%	55.4	18.4µM*	-6.3	-29.1%	?
Cn1nc(C(C)(C)C)cc1C(=O)N1CCCCC1c1cc(C(=O)Nc2cccc3c2CCCC3)no1 (configuration not stated)	.	0.0	?	-3.1	.	?
